# Results filed as inconclusive are left out. A call without a number means that no potency is given here. Calls of active or inactive are those of the source. The call rests on the fitted dose curve; in most records, active means well fitted inhibition curve with a large enough effect; inconclusive means small, poorly fitted or top-dose-only effect; inactive means flat fitted curve, though single readings scatter.
# Assay: qHTS for Inhibitors of Plasmodium falciparum (7G8) proliferation (AID 504316); further: nearly all actives have a fitted effect of over 65% in size
# Conditions: P. falciparum 7G8 in erythrocytes, SYBR Green DNA, 72 h; series mostly up to 6.7 µM
# Method in brief: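 Parasite growth measured as SYBR Green DNA fluorescence (ex 485, em 535 nm) after overnight lysis following 72 h culture at 37 °C, 0.3% parasitemia, 2.5% hematocrit. Values normalized against DMSO and 0.29 uM artemisinin controls, with plate-stack correction.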
# Potency means the concentration at half of the fitted maximal effect.
row,SMILES,Potency
1,CCCCC1=CC2=C(c3ccco3)C(=O)C(C)(OC(=O)c3ccc(OC)cc3)C(=O)C2=CN1C1CCCC1 (stereo not given),inactive
2,COC(=O)CCC(=O)OC1(C)C(=O)C=C2C=C(C3CC3)N(C(CO)CO)C=C2C1=O (stereo not given),inactive
3,CCOC(=O)N1C2=NC(C(=O)OC)=C(C(=O)OC)[C@@H]3N(C)c4ccc(OC)cc4[C@]23C[C@H]1C(=O)OC,inactive
4,CC1(OC(=O)C2CCCC2)C(=O)C=C2C=C(c3ccsc3)N(CCc3c[nH]c4ccccc34)C=C2C1=O (stereo not given),inactive
5,COC(=O)C1=C(C)N(Cc2ccco2)C(=O)N[C@@H]1c1ccc(Br)cc1,inactive
6,COC(=O)C1=C(C(=O)OC)[C@@H]2N(C)c3ccccc3[C@@]23C[C@@H](CO)N(C(=O)c2cc(C)oc2C)C3=N1,inactive
7,COC(=O)C1=C(C(=O)OC)[C@@H]2N(C)c3ccc(OC)cc3[C@@]23C[C@@H](C(=O)OC)N(S(=O)(=O)c2ccc(Br)cc2)C3=N1,1.51 µM (active)
8,CCCCC1=CC2=CC(=O)C(C)(OC(=O)CC)C(=O)C2=CN1CCc1c[nH]c2ccccc12 (stereo not given),inactive
9,COC(=O)N1C(C)=Cc2ccccc2C1C/C(C)=C/C(C)=O (stereo not given),inactive
10,COC/C=C/C1=CC2=CC(=O)C(C)(OC(=O)c3cnc4ccccc4n3)C(=O)C2=CN1Cc1ccco1 (stereo not given),inactive
11,CCCCC1=CC2=C(c3ccco3)C(=O)C(C)(OC(=O)c3ccc(OC)cc3)C(=O)C2=CN1CCc1c[nH]c2ccccc12 (stereo not given),inactive
12,CCN1C(=O)N[C@@H](c2cccc(C(F)(F)F)c2)C(C(=O)OC)=C1C,inactive
13,CCCCC1=CC2=CC(=O)C(C)(OC(=O)CC)C(=O)C2=CN1CCc1ccccn1 (stereo not given),inactive
14,CC#CCN1c2ccccc2[C@]23C[C@@H](C(=O)OC)N(C(=O)c4cccs4)C2=NC(C(=O)OC)=C(C(=O)OC)[C@H]13,inactive
15,CCN1C(=O)N[C@@H](c2cccs2)C(C(=O)OC)=C1C,inactive
16,CCCCC1=CC2=CC(=O)C(C)(OC(=O)CC)C(=O)C2=CN1CCOC (stereo not given),inactive
17,C=CCN1C=C2C(=O)C(C)(OC(=O)CC)C(=O)C=C2C=C1CCCC (stereo not given),inactive
18,COC(=O)CCC(=O)OC1(C)C(=O)C2=CN(C3CCCC3)C(c3ccc(OC)cc3)=CC2=C(Br)C1=O (stereo not given),inactive
19,CCCCCCC(=O)Cc1cc(OC)c(OC)cc1C=C(C(=O)OCC)C(=O)OCC,inactive
20,CCCCC1=CC2=CC(=O)C(C)(OC(=O)CC)C(=O)C2=CN1CCc1ccc(Br)cc1 (stereo not given),inactive

row,SMILES,Potency
1,CC1(OC(=O)C2CCCC2)C(=O)C=C2C=C(c3ccsc3)N(c3ccccc3)C=C2C1=O (stereo not given),inactive
2,COC(=O)CCCC1=CC2=CC(=O)C(C)(OC(=O)c3cccs3)C(=O)C2=CN1Cc1ccccc1 (stereo not given),inactive
3,CCCCc1nc2c(c3c1C[C@H](C)OC3)CN(C(=O)Nc1cccc(C#N)c1)CC2,inactive
4,COC(=O)[C@H]1[C@@H](C)N(Cc2ccccc2)C(=O)N[C@H]1c1cccc(C(F)(F)F)c1,inactive
5,COC/C=C/C1=CC2=CC(=O)C(C)(OC(=O)c3cnc4ccccc4n3)C(=O)C2=CN1C1CCCC1 (stereo not given),inactive
6,Cc1ccc(S(=O)(=O)N2CCc3nc(-c4ccccc4)c4c(c3C2)CO[C@@H](C)C4)cc1,inactive
7,CCCCC1=CC2=CC(=O)C(C)(OC(=O)CC)C(=O)C2=CN1CCCCO (stereo not given),inactive
8,COC(=O)C1=C(C(=O)OC)[C@@H]2Nc3ccccc3[C@@]23C[C@@H](C(=O)OC)N(S(=O)(=O)c2c(C)noc2C)C3=N1,inactive
9,COc1ccc(-c2nc3c(c4c2C[C@H](c2ccccc2)OC4)CN(S(=O)(=O)c2c(C)noc2C)CC3)c(C)c1,1.69 µM (active)
10,COC(=O)C1=C(C(=O)OC)[C@@H]2Nc3ccccc3[C@@]23C[C@@H](C(=O)OC)N=C3N1,inactive
11,CCN1C(=O)N[C@@H](c2cccc(F)c2)C(C(C)=O)=C1C,inactive
12,COC(=O)[C@]1(C)C=C[C@@H](C)[C@H](c2ccccc2Br)N1C(=O)C(F)(F)F,inactive
13,CCOC(=O)CN1C(=O)N[C@@H](c2cccc(C(F)(F)F)c2)[C@@H](C(=O)OC)[C@H]1C,inactive
14,CCCCS(=O)(=O)N1CCc2nc(COc3ccccc3)c3c(c2C1)CO[C@@H](C)C3,inactive
15,COC(=O)CCC(=O)OC1(C)C(=O)C=C2C=C(C3CC3)N(C3CCCCC3)C=C2C1=O (stereo not given),inactive
16,COCCN1C=C2C(=O)C(C)(OC(=O)CCc3ccccc3)C(=O)C=C2C=C1c1ccc(C#N)cc1 (stereo not given),inactive
17,CCN1C(=O)N(C)[C@@H](c2ccccc2)C(C(C)=O)=C1C,inactive
18,CC1(OC(=O)CCc2ccccc2)C(=O)C=C2C=C(c3ccc(C#N)cc3)N(c3ccccc3)C=C2C1=O (stereo not given),inactive
19,COC(=O)N1C(/C=C/C=C/c2ccc(OC)cc2)=Cc2ccccc2C1CC(C)=O (stereo not given),1.51 µM (active)
20,COC(=O)[C@H]1[C@H](CCc2ccccc2)NC(=O)N(Cc2ccccc2)[C@@H]1C,inactive

# — PubChem BioAssay (NCATS)
